# Measurements: article PMC8384837, “Expanding the binding specificity for RNA recognition by a PUF domain”
# How the values were obtained:
# Experiment in all cases: yeast three-hybrid, YBZ-1, SC-Leu-His + 0.5 mM 3-AT, 4 days
# Conditions in all cases: tags: N-Gal4 AD-HA kept; label: inside an RPR1-promoter hybrid RNA with tandem MS2 sites; ssRNA
# PUM1 PUF domain R8-KYT = PUM1 PUF domain R8-KYT (Homo sapiens, UniProt Q14671 828-1176, N1122K;Q1126T)
# How it was run: (§1)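 Pumilio-1 PUF domain libraries, randomized at the three base-contacting residues of each repeat, were co-expressed with matching RNA elements from a centromeric plasmid in strain YBZ-1, which carries a LexA–MS2 coat fusion and a HIS3 reporter. Transformants grew for four days on SC-Leu (input) or on SC-Leu-His + 0.5 mM 3-AT (selection), and the repeat regions were PCR-amplified and Illumina-sequenced. The interaction score is the log change in variant frequency from input to selection. That logarithm is base 2, with a pseudocount of 1 where a variant was absent.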
# PUM1 PUF domain R8-RNR = PUM1 PUF domain R8-RNR (Homo sapiens, UniProt Q14671 828-1176, N1122R;Y1123N;Q1126R)
# How it was run: as §1
# PUM1 PUF domain R8-RFG = PUM1 PUF domain R8-RFG (Homo sapiens, UniProt Q14671 828-1176, N1122R;Y1123F;Q1126G)
# How it was run: as §1
# PUM1 PUF domain R8-PFW = PUM1 PUF domain R8-PFW (Homo sapiens, UniProt Q14671 828-1176, N1122P;Y1123F;Q1126W)
# How it was run: as §1
# PUM1 PUF domain R8-THR = PUM1 PUF domain R8-THR (Homo sapiens, UniProt Q14671 828-1176, N1122T;Y1123H;Q1126R)
# How it was run: as §1
# PUM1 PUF domain R8-KRN = PUM1 PUF domain R8-KRN (Homo sapiens, UniProt Q14671 828-1176, N1122K;Y1123R;Q1126N)
# How it was run: as §1
# PUM1 PUF domain R5-PGY = PUM1 PUF domain R5-PGY (Homo sapiens, UniProt Q14671 828-1176, C1007P;R1008G;Q1011Y)
# How it was run: as §1
# PUM1 PUF domain R6-VFA = target: T1, PUM1 PUF domain R6-VFA (Homo sapiens, UniProt Q14671 828-1176, N1043V;Y1044F;Q1047A)
# T1 sequence: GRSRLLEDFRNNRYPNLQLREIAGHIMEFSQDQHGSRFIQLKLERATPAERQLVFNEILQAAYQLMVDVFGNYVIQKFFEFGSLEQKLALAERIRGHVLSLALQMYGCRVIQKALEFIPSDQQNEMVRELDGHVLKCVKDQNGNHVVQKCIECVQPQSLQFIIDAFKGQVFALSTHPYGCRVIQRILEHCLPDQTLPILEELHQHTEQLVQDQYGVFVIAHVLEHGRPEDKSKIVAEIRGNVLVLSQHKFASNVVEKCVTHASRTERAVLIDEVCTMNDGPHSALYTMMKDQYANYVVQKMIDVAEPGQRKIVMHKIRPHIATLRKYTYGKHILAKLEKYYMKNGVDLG
# How it was run: as §1
# PUM1 PUF domain R4-HRG = PUM1 PUF domain R4-HRG (Homo sapiens, UniProt Q14671 828-1176, N971H;H972R;Q975G)
# How it was run: as §1
# PUM1 PUF domain R4-NNW = PUM1 PUF domain R4-NNW (Homo sapiens, UniProt Q14671 828-1176, H972N;Q975W)
# How it was run: as §1
# PUM1 PUF domain R4-TNQ = PUM1 PUF domain R4-TNQ (Homo sapiens, UniProt Q14671 828-1176, N971T;H972N)
# How it was run: as §1
# PUM1 PUF domain R3-AKE = PUM1 PUF domain R3-AKE (Homo sapiens, UniProt Q14671 828-1176, C935A;R936K;Q939E)
# How it was run: as §1
# PUM1 PUF domain R3-RIS = PUM1 PUF domain R3-RIS (Homo sapiens, UniProt Q14671 828-1176, C935R;R936I;Q939S)
# How it was run: as §1
# PUM1 PUF domain R5-SER = PUM1 PUF domain R5-SER (Homo sapiens, UniProt Q14671 828-1176, C1007S;R1008E;Q1011R)
# How it was run: as §1
# PUM1 PUF domain R5-RSC = PUM1 PUF domain R5-RSC (Homo sapiens, UniProt Q14671 828-1176, C1007R;R1008S;Q1011C)
# How it was run: as §1
# PUM1 PUF domain R5-AKR = PUM1 PUF domain R5-AKR (Homo sapiens, UniProt Q14671 828-1176, C1007A;R1008K;Q1011R)
# How it was run: as §1
# PUM1 PUF domain R5-DFT = PUM1 PUF domain R5-DFT (Homo sapiens, UniProt Q14671 828-1176, C1007D;R1008F;Q1011T)
# How it was run: as §1
# PUM1 PUF domain R5-SVS = PUM1 PUF domain R5-SVS (Homo sapiens, UniProt Q14671 828-1176, C1007S;R1008V;Q1011S)
# How it was run: as §1
# PUM1 PUF domain R5-DHA = PUM1 PUF domain R5-DHA (Homo sapiens, UniProt Q14671 828-1176, C1007D;R1008H;Q1011A)
# How it was run: as §1
# PUM1 PUF domain R1-HMR = PUM1 PUF domain R1-HMR (Homo sapiens, UniProt Q14671 828-1176, S863H;R864M;Q867R)
# How it was run: as §1
sequence,measurement,setting,value
GGCUAGAACUAGUGGAUCCCCCGGCGCCCGGCGGCUCGAGCCCGGGUAAGCGUAAAUAGUCUGCAUGCCGCCGGGCGCCAUGCCUGCAGGUCGACUCUAGAAAACAUG,binding signal,PUM1 PUF domain R8-KYT,2.81 log2 enrichment (interaction score)
same,binding signal,PUM1 PUF domain R8-RNR,2.37 log2 enrichment (interaction score)
same,binding signal,PUM1 PUF domain R8-RFG,6.69 log2 enrichment (interaction score)
same,binding signal,PUM1 PUF domain R8-PFW,3.6 log2 enrichment (interaction score)
same,binding signal,PUM1 PUF domain R8-THR,3.22 log2 enrichment (interaction score)
GGCUAGAACUAGUGGAUCCCCCGGCGCCCGGCGGCUCGAGCCCGGGUAAGUGUAAAUAGUCUGCAUGCCGCCGGGCGCCAUGCCUGCAGGUCGACUCUAGAAAACAUG,binding signal,PUM1 PUF domain R8-KYT,2.68 log2 enrichment (interaction score)
same,binding signal,PUM1 PUF domain R8-KRN,2.98 log2 enrichment (interaction score)
same,binding signal,PUM1 PUF domain R5-PGY,4.47 log2 enrichment (interaction score)
same,binding signal,PUM1 PUF domain R6-VFA,2.89 log2 enrichment (interaction score)
same,binding signal,PUM1 PUF domain R4-HRG,3.06 log2 enrichment (interaction score)
same,binding signal,PUM1 PUF domain R8-RNR,0.57 log2 enrichment (interaction score)
same,binding signal,PUM1 PUF domain R8-RFG,4.85 log2 enrichment (interaction score)
same,binding signal,PUM1 PUF domain R8-THR,2.7 log2 enrichment (interaction score)
GGCUAGAACUAGUGGAUCCCCCGGCGCCCGGCGGCUCGAGCCCGGGUAAGUGUACAUAGUCUGCAUGCCGCCGGGCGCCAUGCCUGCAGGUCGACUCUAGAAAACAUG,binding signal,PUM1 PUF domain R4-HRG,2.09 log2 enrichment (interaction score)
same,binding signal,PUM1 PUF domain R4-NNW,4.15 log2 enrichment (interaction score)
GGCUAGAACUAGUGGAUCCCCCGGCGCCCGGCGGCUCGAGCCCGGGUAAGUGUAUAUAGUCUGCAUGCCGCCGGGCGCCAUGCCUGCAGGUCGACUCUAGAAAACAUG,binding signal,PUM1 PUF domain R4-TNQ,4.92 log2 enrichment (interaction score)
same,binding signal,PUM1 PUF domain R4-HRG,2.71 log2 enrichment (interaction score)
GGCUAGAACUAGUGGAUCCCCCGGCGCCCGGCGGCUCGAGCCCGGGUAAGUGAAAAUAGUCUGCAUGCCGCCGGGCGCCAUGCCUGCAGGUCGACUCUAGAAAACAUG,binding signal,PUM1 PUF domain R6-VFA,6.94 log2 enrichment (interaction score)
GGCUAGAACUAGUGGAUCCCCCGGCGCCCGGCGGCUCGAGCCCGGGUAAGUGUAAGUAGUCUGCAUGCCGCCGGGCGCCAUGCCUGCAGGUCGACUCUAGAAAACAUG,binding signal,PUM1 PUF domain R3-AKE,2.98 log2 enrichment (interaction score)
same,binding signal,PUM1 PUF domain R3-RIS,3.17 log2 enrichment (interaction score)
GGCUAGAACUAGUGGAUCCCCCGGCGCCCGGCGGCUCGAGCCCGGGUAAGUGUAAUUAGUCUGCAUGCCGCCGGGCGCCAUGCCUGCAGGUCGACUCUAGAAAACAUG,binding signal,PUM1 PUF domain R3-RIS,3.36 log2 enrichment (interaction score)
GGCUAGAACUAGUGGAUCCCCCGGCGCCCGGCGGCUCGAGCCCGGGUAAGUGUCAAUAGUCUGCAUGCCGCCGGGCGCCAUGCCUGCAGGUCGACUCUAGAAAACAUG,binding signal,PUM1 PUF domain R5-SER,3.79 log2 enrichment (interaction score)
same,binding signal,PUM1 PUF domain R5-RSC,3.02 log2 enrichment (interaction score)
same,binding signal,PUM1 PUF domain R5-AKR,5.56 log2 enrichment (interaction score)
GGCUAGAACUAGUGGAUCCCCCGGCGCCCGGCGGCUCGAGCCCGGGUAAGUGUGAAUAGUCUGCAUGCCGCCGGGCGCCAUGCCUGCAGGUCGACUCUAGAAAACAUG,binding signal,PUM1 PUF domain R5-DFT,3.29 log2 enrichment (interaction score)
same,binding signal,PUM1 PUF domain R5-SVS,3.48 log2 enrichment (interaction score)
same,binding signal,PUM1 PUF domain R5-DHA,2.38 log2 enrichment (interaction score)
GGCUAGAACUAGUGGAUCCCCCGGCGCCCGGCGGCUCGAGCCCGGGUAAGUGUAAAUCGUCUGCAUGCCGCCGGGCGCCAUGCCUGCAGGUCGACUCUAGAAAACAUG,binding signal,PUM1 PUF domain R1-HMR,3.35 log2 enrichment (interaction score)
GGCUAGAACUAGUGGAUCCCCCGGCGCCCGGCGGCUCGAGCCCGGGUAAGUGUUAAUAGUCUGCAUGCCGCCGGGCGCCAUGCCUGCAGGUCGACUCUAGAAAACAUG,binding signal,PUM1 PUF domain R5-RSC,3.18 log2 enrichment (interaction score)
same,binding signal,PUM1 PUF domain R5-DHA,4.01 log2 enrichment (interaction score)
